# Measured values as given in PubChem BioAssay AID2451 (National Center for Advancing Translational Sciences (NCATS), 2010).
# About 2,100 (0.72%) of roughly 290,000 compounds were called active. Entries that show only a call come without a potency. Not shown: some 4% with an inconclusive outcome. The call rests on the fitted dose curve; in most records, active means well fitted inhibition curve with a large enough effect; inconclusive means small, poorly fitted or top-dose-only effect, or effect the other way; inactive means flat fitted curve, though single readings scatter. Only a selection was taken, and actives are over-represented in it overall.
# Target: Fructose-bisphosphate aldolase (Giardia intestinalis (strain ATCC 50803 / WB clone C6)) (UniProt A8B2U2)
# Sequence (A8B2U2 whole entry, looked up): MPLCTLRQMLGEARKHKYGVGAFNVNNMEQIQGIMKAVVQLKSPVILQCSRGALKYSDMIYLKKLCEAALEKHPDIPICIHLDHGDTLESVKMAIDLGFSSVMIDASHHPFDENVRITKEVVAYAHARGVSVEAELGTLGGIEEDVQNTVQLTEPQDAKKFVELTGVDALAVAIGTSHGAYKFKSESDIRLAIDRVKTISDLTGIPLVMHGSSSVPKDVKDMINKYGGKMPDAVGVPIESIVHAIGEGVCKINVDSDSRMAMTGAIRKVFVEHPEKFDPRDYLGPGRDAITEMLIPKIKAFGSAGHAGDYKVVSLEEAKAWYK
# Experiment: qHTS Assay for Inhibitors of Fructose-1,6-bisphosphate Aldolase from Giardia Lamblia; further: nearly all actives have a fitted effect of over 55% in size
# Details: purified Giardia FBPA; series mostly up to 59.6 µM
# Description: Assay Provider: Osnat Herzberg, University of Maryland
# The objective of this project is to obtain compounds that inhibit Giardia lamblia growth. G. lamblia is a human pathogen which afflicts impoverished nations; it is the most common cause of outbreaks of diarrhea in the United States. During the course of our study of potential drug targets in Giardia, we have identified the Class II (Zn2+ functions in electrophilic catalysis) fructose-1,6-bisphosphate aldolase (FBPA) as an excellent candidate for drug targeting. FBPA is a key glycolytic pathway enzyme, essential for G. lamblia survival. The human FBPA belongs to the Class I aldolases, which have a different substrate binding site structure and a radically different catalytic mechanism (employing a lysine-Schiff base intermediate). Therefore, affinity-based or mechanism-based inhibitors of the Giardia FBPA are expected not to interfere with the catalytic function of the human FBPA.
# A glyceraldehyde-3-phosphate dehydrogenase/triose phosphate isomerase/NAD/arsenate coupled assay was adapted to the 1536-well HTP format for use in the primary screen. This was done by coupling it to a diaphorase/resazurin/resorufin reaction that can be monitored by fluorescence (excitation, 544 nm; emission, 590 nm). Compounds identified in this screen will be further evaluated by coupling the glycerol-3-phosphate/triose phosphate isomerase/NADH assay to a phenazine methosulfate/tetranitroblue tetrazolium color reaction. False positives due to the dehydrogenases and diaphorase inhibition will be eliminated, and selectivity assay will triage inhibitors of mammalian triose phosphate isomerase and the Class I FBPA. G. lamblia FBPA inhibitors identified by the in vitro analyses will be examined for growth inhibition of Giardia trophozoites, and for cytotoxicity in human cells.
# Step,Parameter,Value,Description
# 1,Enzyme reagent,2 uL,40 nM FBPA
# 2,Compound,23 nL,3.68 nM-57.5 uM final concentration
# 3,Time,10 min,RT Incubation
# 4,Substrate/detection Reagent,2 uL,Substrate + enzyme coupling system + AmpLite Red kit
# 5,Time,20 min,RT Incubation
# 6,Detector,525 nm/598 nm (Fluorescence),ViewLux Fluorescence Read (Read 1)
# 1,Medium-binding black solid-bottom Kalypsys plates. FRD or Kalypsys dispenser, 2 uL of FBPA enzyme. Bottle kept at 4C.
# 2,Compound Library (10 mM ,1:5 dilution). Pin-transferred for a [final] range of 3.68 nM-57.5 uM.
# 4,FRD or Kalypsys dispenser, 2 uL of reaction mixture. Bottle kept at 4C and covered in foil to protect from light.
# 6,ViewLux Protocol 1194; Excitation filter wheel A (525/20 Pol; BODIPY TMR FP), Emission filter wheel B (598/25 S; BODIPY TMR FP S).
# Keywords: Fructose-bisphosphate aldolase, FBPA , Giardia lamblia , Giardia, HTS, Inhibitors
# Potency means the concentration at half of the fitted maximal effect.
row,Structure (SMILES),Potency
1,O=C(O)CCCn1cc(NC(=O)COc2cccc(Cl)c2)cn1,inactive
2,CC(=O)c1ccc(OCCN2CCOCC2)cc1,inactive
3,COc1ccc(-n2ncc3c(SCC(=O)NNC(C)=O)ncnc32)cc1,inactive
4,O=c1[nH]c2ccccc2n2c(-c3ccccc3)nnc12,0.998 µM (active)
5,COc1ccc(-c2cn[nH]c2-c2ccc(OC)cc2)cc1,inactive
6,Cc1ccc(-c2nc3ccccc3[nH]c2=O)cc1,inactive
7,CN1CCN(CCCCOc2ccccc2-c2ccccc2)CC1,19.9 µM (active)
8,CC(C)(C)c1ccc(C(=O)N2CCN(CCNC(=O)C(=O)Nc3ccc(F)cc3)CC2)cc1,inactive
9,O=C(CSc1cccc[n+]1[O-])c1ccc(Cl)cc1,inactive
10,COc1cc(Cl)ccc1OCc1cc(C(=O)N2CC[C@@H]3CCCC[C@H]3C2)no1,inactive
11,O=c1[nH]c(=O)c2nc3ccccc3nc2[nH]1,inactive
12,O=C(Nc1ccc([N+](=O)[O-])cc1)OCCc1ccccn1,inactive
13,Cc1[nH]c(C)c(S(=O)(=O)N2CCC(C)CC2)c1C(=O)N1CCCC1,inactive
14,Cc1noc(C)c1-c1ccc2ncnc(NCc3ccc4[nH]ccc4c3)c2c1,inactive
15,COc1cccc(N(CC(=O)NCc2ccccc2)C(=O)CCC(=O)Nc2nccs2)c1,inactive
16,c1ccc(-c2ccc(OCCN3CCOCC3)cc2)cc1,inactive
17,Brc1ccccc1C1N=C(c2ccccc2)NO1 (stereo unspecified),inactive
18,CCN(CC)S(=O)(=O)c1ccc(-c2cn3ccc(C)cc3n2)cc1,inactive
19,COCCN(CCOC)C(=S)Nc1ccccc1Cl,inactive

row,Structure (SMILES),Potency
1,CN(C)CCN(C(=O)C1=COCCO1)c1nc2ccc(Cl)cc2s1,inactive
2,COC(=O)c1c(NC(=O)COc2ccc(Cl)cc2Cl)sc2c1CC(C)(C)NC2(C)C,inactive
3,Cc1ccnc(NS(=O)(=O)c2ccc(NC(=O)c3ccc(S(=O)(=O)N4CCOCC4)cc3)cc2)n1,inactive
4,O=[N+]([O-])c1ccc(N(CCO)Cc2ccccc2)c([N+](=O)[O-])c1,inactive
5,CC(C)(c1ccccc1)c1ccc(OCCN2CCCC2)cc1,22.4 µM (active)
6,Cc1ccccc1N1CCN(CCCN2C(=O)C3CCCCN3C2=O)CC1 (stereo unspecified),inactive
7,COc1ccc(CN2CCN(Cc3ccc(OC)c(OC)c3OC)CC2)cc1,14.1 µM (active)
8,O=C(CSc1cccc[n+]1[O-])c1ccc(-c2ccccc2)cc1,17.7 µM (active)
9,CC(C)c1ccc(/C=C2\NC(=O)NC2=O)cc1,inactive
10,CCCCC(C(=O)NC(C)(C)C)N(Cc1ccccc1)C(=O)c1snc(C(N)=O)c1N (stereo unspecified),inactive
11,Cc1cc(Cl)ccc1NC(=S)NCCCN1CCCC1=O,inactive
12,COc1ccccc1N(CC(=O)N/N=C(\C)c1ccccc1O)S(=O)(=O)c1ccc(C)cc1,inactive
13,CCCCC1(C(=O)OCC)NC(c2ccc(O)cc2)C2C(=O)N(c3ccccc3)C(=O)C21 (stereo unspecified),inactive
14,CCOc1ccccc1/C=N/NC(=O)CNC(=O)COc1ccccc1,17.7 µM (active)
15,CCN(CC)c1ccc2oc(=O)c(C)nc2c1,2.51 µM (active)
16,COc1ccc(C2=NN(C(=O)c3ccccc3C(=O)O)C(c3ccccc3O)C2)cc1 (stereo unspecified),inactive
17,Cc1cccc([C@@H]2[C@@H]3C(=O)N(C)C(=O)[C@@H]3[C@@H]3C(=O)Nc4ccccc4C(=O)N23)c1,inactive
18,O=C(COc1cccc(Cl)c1)NCc1ccccc1,inactive
19,Cc1cc(N=Nc2ccc3ccccc3c2)ccc1O,inactive

row,Structure (SMILES),Potency
1,O=C(N/C(=C/c1ccc(Cl)cc1)C(=O)N1CCCCC1)c1ccco1,inactive
2,Cc1cccc([C@@H]2[C@@H]3C(=O)N(Cc4ccccc4)C(=O)[C@@H]3[C@]3(C)C(=O)N(c4ccc(Br)cc4)C(=O)N23)c1,inactive
3,O=c1o[nH]c(-c2ccccc2)c1N=Nc1c(F)cccc1Cl,inactive
4,O=C(c1cc(COc2ccc(F)cc2F)on1)N1CCOCC1,inactive
5,COc1ccc2c(c1)C(=C(C#N)C#N)C(=O)N2CCc1ccccc1,2.51 µM (active)
6,Oc1[nH]c2ccc(Br)cc2c1N=Nc1nn[nH]n1,15.8 µM (active)
7,O=C(NC(=S)N1CCCCC1c1cccnc1)c1ccccc1 (stereo unspecified),inactive
8,CCN1C(=S)N[C@@H](c2cccc(C(F)(F)F)c2)C(C(=O)OC)=C1C,inactive
9,CCc1ccc(NC(=O)N2CCc3ccccc3C2)cc1,inactive
10,CCOc1ccccc1NC(=O)C1CCCN(S(=O)(=O)c2ccccc2)C1 (stereo unspecified),inactive
11,COc1ccccc1C(=O)CSc1cccc[n+]1[O-],inactive
12,Cc1nc2ccc(NC(=O)N3CCC(c4ccccc4)C3)cc2nc1C (stereo unspecified),inactive
13,CC(C)(C)c1ccc(Cn2nnc3c(=O)[nH]c(C4CCCN(C(=O)c5ccco5)C4)nc32)cc1 (stereo unspecified),inactive
14,O=C(C[n+]1cc(Br)cc2ccccc21)c1ccc(F)cc1,inactive
15,CC(=O)c1nc2ccccc2n1Cc1ccccc1,inactive
16,Cc1cc(C)c(NC(=O)CN2CCCCCC2)c(C)c1,inactive
17,CCOc1ccccc1NC(=S)NC(=O)CCc1ccccc1,inactive
18,Cn1nnc(NC(=S)NC(=O)c2ccccc2)n1,3.15 µM (active)
